Screening results deposited in PubChem by National Center for Advancing Translational Sciences (NCATS).
Rows were chosen to be rich in hits. Some 3.4% of all compounds tested hit in one or more screens of this group.
AmpC no deterg: AmpC beta-lactamase inhibition without detergent; 330,000 compounds, 0.52% hits; AmpC nitrocefin hydrolysis, absorbance 480 nm, 0.0001% Triton; P00811; Potency, µM (titrated, usually from 57.1 µM), inactives show at the top dose activity change, negative = inhibition, usual class: inhibitors; AID 485341;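 note: plate controls were no compound for no effect and no enzyme for full effect; nearly all actives have a fitted effect of over 20% in size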
Target sequence (P00811 whole entry, looked up): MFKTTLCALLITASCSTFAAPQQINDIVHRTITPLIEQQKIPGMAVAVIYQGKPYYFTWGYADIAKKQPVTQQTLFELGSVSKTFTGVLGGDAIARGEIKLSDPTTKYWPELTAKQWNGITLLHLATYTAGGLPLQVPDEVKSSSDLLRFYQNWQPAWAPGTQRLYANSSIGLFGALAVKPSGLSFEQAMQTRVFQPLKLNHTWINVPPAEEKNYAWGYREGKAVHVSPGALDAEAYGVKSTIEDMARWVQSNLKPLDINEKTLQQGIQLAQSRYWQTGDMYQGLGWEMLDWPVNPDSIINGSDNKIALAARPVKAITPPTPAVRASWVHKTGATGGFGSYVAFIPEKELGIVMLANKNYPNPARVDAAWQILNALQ
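20 mM phosphate pH 7.0 + 0.01% (detergent screen) or 0.0001% Triton X-100; 5.3 nM AmpC reagent; cpd preinc 15 min RT; nitrocefin (800 uM stock) to start; A480 q20 s × 4 min; Activity was normalised to no-enzyme and no-compound control wells.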
RE007 growth inh: less growth of the S. pombe RE007 Vpr strain; S. pombe RE007 Vpr strain, BacTiter-Glo ATP luminescence, 24 h; Potency, µM (top dose mostly 92.2 µM), inactives show at the highest dose activity change, negative = less growth, hits mostly inhibitors; 360,000 compounds, 0.21% hits; active = well fitted falling curve with a large enough effect; inconclusive = small, poorly fitted or top-dose-only effect; inactive = no such curve, though single readings can be large or run the other way; note: nearly all actives have a fitted effect of over 50% in size
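Fission yeast strain RE007, carrying one chromosomally integrated HIV-1 vpr copy, was seeded at OD 0.01 in PMG+AL medium with 23 nL pinned compound. After 24 h at 30 °C and 99% humidity, viability was read by BacTiter-Glo luminescence.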
AmpC detergent: AmpC beta-lactamase inhibition with detergent present | P00811 | AmpC hydrolysis of nitrocefin, absorbance 480 nm, 0.01% Triton | Potency, µM (titrated, usually from 114 µM), for the others: at the top dose activity change, negative = inhibition, actives largely listed as inhibitors | 370,000 compounds, 0.041% hits | AID 485294;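 note: 0% = no-compound wells and -100% = no-enzyme wells; nearly all actives have a fitted effect of over 25% in size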
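20 mM phosphate pH 7.0 + 0.01% (detergent screen) or 0.0001% Triton X-100; 5.3 nM AmpC reagent; cpd preinc 15 min RT; nitrocefin (800 uM stock) to start; A480 q20 s × 4 min; Activity was normalised to no-enzyme and no-compound control wells.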
Sm TGR block: blocks Schistosoma mansoni thioredoxin glutathione reductase; purified TGR, DTNB reduction, TNB absorbance 405 nm; Potency, µM (series often up to 114 µM), inactives show at the highest dose activity change, negative = inhibition, usual class: inhibitors; 360,000 compounds, 3% hits; AID 485364; Q962Y6; note: nearly all actives have a fitted effect of over 60% in size
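Kinetic colorimetric format: TGR-catalysed, NADPH-driven DTNB reduction monitored via TNB absorbance. Enzyme dispensed at 20 nM; compound exposure 15 min at room temperature before reaction start.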
Giardia FBPA inh: inhibitors of Giardia lamblia fructose-1,6-bisphosphate aldolase | AID 2451 | A8B2U2 | Potency, µM (titrated, usually from 59.6 µM), without a hit: top-dose activity, negative = inhibition, most hits filed as inhibitors | purified Giardia FBPA | 290,000 compounds, 0.71% hits; note: nearly all actives have a fitted effect of over 55% in size
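Giardia FBPA (40 nM reagent) was preincubated 10 min at RT with compound (up to 57.5 uM final), then substrate plus GAPDH/TPI/NAD/arsenate coupling system with diaphorase/resazurin was added; resorufin fluorescence (525/598 nm) was read after 20 min.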
* = called active by the depositor. Unless noted, calls come from the whole dose curve; as a rule, active = well fitted curve in the direction sought with a large enough effect; inconclusive = small, poorly fitted or top-dose-only effect, or another doubt; inactive = no such curve, though single readings can be large; an effect the other way counts as inactive or inconclusive. Unless noted, % is set by controls: 0 for no effect and ±100 for the full control effect; potency is the fitted concentration of half-maximal effect.

Cc1cc2nc3c(nc2cc1C)C(O)=C3O was read as AmpC no deterg -19.2%, RE007 growth inh 27.6%, AmpC detergent 2.0%, Sm TGR block 14.1µM* and Giardia FBPA inh -1.1%.
Screening CCOc1ccc(N2C(=O)CC(N3CCN(c4ccccc4OC)CC3)C2=O)cc1 (stereo not given) returned AmpC no deterg 106.4%, RE007 growth inh 28.2µM*, AmpC detergent -8.7%, Sm TGR block 39.8µM* and Giardia FBPA inh -1.8%.
For NCCNCCN the results were Giardia FBPA inh 17.7µM*.
`Cc1ccsc1-c1nc(CN2CCN(C)C(=O)[C@@H]2C)c(C)o1` gave AmpC no deterg 17.5%, RE007 growth inh -2.3%, AmpC detergent -1.9%, Sm TGR block 31.6µM* and Giardia FBPA inh 0.2%.
`C=CCOc1cccc(C2C(C(=O)c3ccco3)=C(O)C(=O)N2Cc2ccncc2)c1` (stereo not given) gave AmpC no deterg -10.0%, RE007 growth inh 2.7%, AmpC detergent -13.6%, Sm TGR block 44.7µM* and Giardia FBPA inh -18.8%.
`O=C(Oc1c(-c2ccccc2Cl)oc2ccccc2c1=O)c1ccc(Cl)cc1` gave AmpC no deterg 17.8µM*, RE007 growth inh 0.6%, AmpC detergent -5.8%, Sm TGR block -13.4% and Giardia FBPA inh -4.1%.
COC(=O)CN1C(c2ccc(OC)cc2)=Nc2ccc(Cl)cc2C1c1ccccc1 (stereo not given) was read as AmpC no deterg 99.1%, RE007 growth inh -12.2%, AmpC detergent -1.1%, Sm TGR block -14.4% and Giardia FBPA inh -0.4%.
For CCCCCC(=O)Nc1cccc(C2=NOC3(C2)C[C@@H](C(N)=O)N(C(=O)c2cc([N+](=O)[O-])cc([N+](=O)[O-])c2C)C3)c1 (stereo not given in full) the results were AmpC no deterg 126.4%, RE007 growth inh 0.2%, AmpC detergent 0.5%, Sm TGR block 8.0% and Giardia FBPA inh -13.5%.
Screening COc1ccc(CCNC(=O)C2CCCN(S(=O)(=O)c3ccc(F)cc3)C2)cc1 (stereo not given) returned AmpC no deterg 14.6%, RE007 growth inh -15.6%, AmpC detergent -0.5% and Sm TGR block 89.1µM*.
`O=C(c1ccc([N+](=O)[O-])o1)N1CCc2ccccc2C1` gave AmpC no deterg -6.9%, RE007 growth inh inconclusive, AmpC detergent -1.7%, Sm TGR block 0.0% and Giardia FBPA inh -4.5%.
`Cc1ccccc1-c1nc(CS(=O)(=O)CC(=O)N2CCCCC2)c(C)o1` gave AmpC no deterg 79.1%, RE007 growth inh 6.0%, AmpC detergent 3.4%, Sm TGR block 22.4µM* and Giardia FBPA inh 0.2%.
Screening Cc1cc(NS(=O)(=O)c2ccccc2)cc(Cl)c1O returned AmpC no deterg -43.4%, RE007 growth inh -5.9%, AmpC detergent -6.2%, Sm TGR block inconclusive and Giardia FBPA inh -16.6%.
`CN(C)Cc1c(C(=O)Nc2ccccc2)[nH]c2ccccc12` gave AmpC no deterg -31.1%, RE007 growth inh -1.1%, AmpC detergent inconclusive and Sm TGR block -4.4%.
CCCCCCCc1cc2c(cn1)=C(OC)C(C)(OC(C)=O)C(=O)C=2Cl (stereo not given) was read as Giardia FBPA inh -6.5%.
O=C(Nc1ccc([N+](=O)[O-])cc1)Nn1cnnc1 was read as AmpC no deterg -17.7%, RE007 growth inh -3.0%, AmpC detergent 0.8% and Sm TGR block -11.0%.
Screening Cc1ccc(C(=O)NC(=S)Nc2ccc(-c3ccc(CO)o3)cc2)cc1 returned AmpC no deterg 25.1µM*, RE007 growth inh 6.5%, AmpC detergent 6.0%, Sm TGR block inconclusive and Giardia FBPA inh -8.2%.
For CC(=O)Nc1ccc2nc(CN3CCN(CC(C)C)C(CCO)C3)ccc2c1 (stereo not given) the results were AmpC no deterg -9.5%, RE007 growth inh 10.8%, AmpC detergent 5.7%, Sm TGR block inconclusive and Giardia FBPA inh -11.0%.
